# Compound activity as filed in PubChem BioAssay.
# JMJD2A Tudor inh: blocks the human JMJD2A Tudor domain | AID 504339 | actives 4.4% (n = 390,000) | AlphaScreen JMJD2A-Tudor / H3K4me3 peptide binding | O75164 | Potency, µM (top dose mostly 114 µM), for inactives: at the top dose activity change, negative = inhibition, most hits filed as inhibitors; also: potency is read from the fitted curve at half-maximal effect; % is scaled to controls: 0 for no effect and ±100 for the full control effect; nearly all actives have a fitted effect of over 50% in size
# PI5P4Ka inh: inhibitors of human PI5P4K alpha. P48426. PI5P4Kalpha enzyme, ADP-Glo luminescence, 60 min; stronger effect = lower value. max response, %. actives 1.2% (n = 330,000). AID 652105; active = max response of -50% or lower; inconclusive = between -30% and -50%; inactive = -30% or higher; also: value at the top dose of about 77 µM; % is scaled to controls: 0 for no effect and ±100 for the full control effect
#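 qHTS, 1536-well: enzyme/substrate mix, compound by pin tool, 5 microM ATP final; RT 60 min; ADP-Glo reagents 1 (45 min) then 2 (30 min); luminescence.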
# HP1b chromo inh: HP1-beta chromodomain-methylated histone interaction inhibition; P83916; AlphaScreen HP1-beta / biotin-H3K9me3 peptide binding; actives 0.56% (n = 390,000); Potency, µM (highest dose often 114 µM), without a hit: at the highest dose activity change, negative = inhibition, actives largely listed as inhibitors; also: potency is read from the fitted curve at half-maximal effect; nearly all actives have a fitted effect of over 70% in size
#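 HP1-beta protein (50 nM final) preincubated 30 min at room temperature with biotinylated H3(1-18)K9me3 peptide (50 nM) in PBS pH 7.4, 0.01% Tween-20, then compound added for 30 min. AlphaScreen streptavidin donor/nickel chelate acceptor beads (10 ug/mL final), 30 min dark, luminescence read.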
# PLK1 PBD block: blocks phosphopeptide binding to human PLK1 polo-box domain; P53350; Plk1 PBD binding of FITC phosphopeptide, fluorescence polarization; Potency, µM, for the others: max response, negative = inhibition, most hits filed as inhibitors; actives 2.8% (n = 360,000); AID 720504; also: potency is read from the fitted curve at half-maximal effect; series mostly up to about 57 µM; % is scaled to controls: 0 for no effect and ±100 for the full control effect; nearly all actives have a fitted effect of over 65% in size
# BAZ2B block: BAZ2B (human) inhibition | Q9UIF8 | AlphaScreen BAZ2B-H3K14Ac peptide displacement | Potency, µM (series often up to 114 µM), for the others: at the highest dose activity change, negative = inhibition, actives largely listed as inhibitors | actives 4.4% (n = 360,000) | AID 504333; also: potency is read from the fitted curve at half-maximal effect; % is scaled to controls: 0 for no effect and ±100 for the full control effect; nearly all actives have a fitted effect of over 60% in size
#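 AlphaScreen luminescence quantifies BAZ2B engagement of H3K14Ac peptide; the protein and biotinylated peptide are both at 50 nM final, buffer PBS pH 7.4 with 0.01% Tween-20, all steps at room temperature.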
# G9a inh: blocks human histone lysine methyltransferase G9a; Potency, µM (highest dose often 102 µM), without a hit: at the highest dose activity, negative = inhibition, actives largely listed as inhibitors; Q96KQ7; actives 8.8% (n = 350,000); G9a H3K9 monomethylation, AlphaScreen, 2 h; also: potency is read from the fitted curve at half-maximal effect; % is scaled to controls: 0 for no effect and ±100 for the full control effect; nearly all actives have a fitted effect of over 75% in size
#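 G9a (20 nM) was preincubated 15 min with compound, then reacted 2 h at room temperature with 500 nM biotin-H3K9 peptide and 20 µM SAM. Monomethyl-H3K9 detected by AlphaScreen using anti-H3K9me1 antibody.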
# Numbers without * were called inactive; ? = inconclusive; . = not tested or not shown; [ ] = dose if it differs, or a comment. Most compounds without a hit are left out; they make up all but 12% or so of the library. Unless noted, calls follow the shape of the dose curve; as a rule, active = well fitted curve in the direction sought with a large enough effect; inconclusive = small, poorly fitted or top-dose-only effect, or another doubt; inactive = no such curve, though single readings can be large; an effect the other way counts as inactive or inconclusive.
SMILES,JMJD2A Tudor inh,PI5P4Ka inh,HP1b chromo inh,PLK1 PBD block,BAZ2B block,G9a inh
O=C(CN1C(=O)COc2ccc(S(=O)(=O)N3CCCC3)cc21)N1CCN(c2ccccc2)CC1,-17%,.,-1%,.,-19%,5%[59 µM]
C=CCn1cccc(C(=O)Nc2ccc(OC)c(Cl)c2)c1=O,-17%,0,83%,-7%,10%,17%
COc1ccc(CNC(=O)Nc2ccc(OC)cc2)cc1,-6%,.,15%,-4%,-4%,-1%[59 µM]
Cc1noc2nc(C(=O)O)nc(N3CCCCC3)c12,40µM*,.,7%,.,?,13µM*
Cc1c(Cl)cccc1NC(=S)/C(=C(\[O-])c1ccc(Cl)s1)[n+]1ccccc1,45µM*,5,?,-11%,?,?
O=C(NCc1cccc(C(F)(F)F)c1)c1ccc2sc(C3=C[C@@H](O)[C@@H](O)[C@@H](CO)O3)nc2c1,.,-24,.,-12%,.,.
Cc1ccc(-n2ncc3c(NCc4ccco4)ncnc32)c(C)c1,-27%,-14,24%,1%,?,50µM*
Cc1cccc(-c2nn(-c3ccccc3)cc2C(=O)N2CCN(C3CCS(=O)(=O)C3)CC2)c1 (stereo not drawn),-14%,-2,25%,-8%,7%,-5%[59 µM]
CSc1ccccc1C(=O)NCC(c1ccco1)N(C)C (stereo not drawn),-2%,2,22%,0%,-17%,40µM*
CC(=O)N1CCC(=NNc2ncc(C(F)(F)F)cc2Cl)CC1,-22%[57.1 µM],3,33%,-13%,35µM*,-18%
Cc1ccc2nc(CSc3nc(C)ccc3C#N)[nH]c2c1,?,.,22%,?,-1%,2.8µM*
CC1CCCC(C)N1S(=O)(=O)c1ccc(Cl)cc1 (stereo not drawn),6%,2,94%,-7%,9%,60%
CC1CCCN(C(=O)c2sc3cc([N+](=O)[O-])ccc3c2Cl)C1 (stereo not drawn),?,3,?,-12%,50µM*,40%[0.501 µM]
COc1cccc(-n2nnc(-c3nc(-c4ccccc4F)no3)c2C)c1,-12%,.,6%,.,14%,0%[59 µM]
Clc1ccc(/C=N/c2c(-c3ccco3)nc3ccccn23)cc1,45µM*,.,?,-3%,?,?
CN1CCN(NC(=O)CN2C(=O)/C(=C/c3ccccc3F)SC2=S)CC1,.,.,.,.,?,50µM*
COc1cccc(C2c3cc4c(cc3OC(NNC(N)=O)C2C)OCO4)c1O (stereo not drawn),?,-3,-13%,-1%,.,.
Cc1ccc(NC(=O)C2CCCN2S(=O)(=O)c2cccc3nsnc23)cc1Cl (stereo not drawn),-35%,.,10%,.,?,?
COc1ccc(S(=O)(=O)N2CCN(Cc3ccc(Cl)cc3)CC2)cc1,10µM*,.,?,-1%,?,2.5µM*
O=C1OC(NC(=O)c2ccccc2)C(n2cc(CO)nn2)=C1Cl (stereo not drawn),89µM*,?,?,9.5µM*,?,?
O=C(NCCc1nc2ccccc2n1CCOc1ccc2ccccc2c1)C1CCCCC1,-29%[57.1 µM],.,5%[57 µM],.,.,.
c1ccc(Nc2cc(Nc3ccccc3)[nH]n2)cc1,?,.,-26%,-26%,45µM*,?
[O-][N+]1=c2ccc(Nc3ccccc3)cc2=NC12CCCCC2,40µM*,-8,?,-17%,20µM*,.
Cc1c(C(=O)NCc2ccccc2Cl)sc2nc3n(c(=O)c12)CCC3,-23%,.,10%,.,-38%,-29%[59 µM]
O=C(NNC(=S)NC(=O)c1ccccc1[N+](=O)[O-])c1ccccc1,-3%,3,30%,-3%,11%,?
SMILES,JMJD2A Tudor inh,PI5P4Ka inh,HP1b chromo inh,PLK1 PBD block,BAZ2B block,G9a inh
O=C(O)c1ccc(N2CC3CC(C2)c2cccc(=O)n2C3)c(NC(=S)Nc2ccc(Cl)cc2Cl)c1 (stereo not drawn),-30%,-17,?,12µM*,1%,10µM*
COc1cc(OC)c(C2Nc3cccc4cccc(c34)N2)c(OC)c1,50µM*,-10,?,-16%,35µM*,28µM*
O=C(NC(=S)Nc1ccc(CN2CCOCC2)cc1)c1ccc(-c2ccc(Br)cc2)o1,-22%,1,18%,-14%,-5%,.
Cc1cc(S(=O)(=O)Nc2ccc(N(C)C)cc2)c(C)s1,50µM*,.,-18%,0%,45µM*,?
Oc1ccc(N=Cc2ccc(O)c(O)c2)cc1,56µM*,-79*,?,21µM*,45µM*,1.3µM*
Cc1cc(=O)[nH]c(SCC(=O)Nc2nc(-c3ccccc3)cs2)n1,-20%,?,15%,?,?,50µM*
Oc1cc2ccccc2cc1-c1n[nH]c(=S)n1Cc1ccco1,?,-19,-8%,-16%,?,1.6µM*
CCCc1ccc(C(=O)CCC(=O)NNC(=O)c2ccncc2)cc1,9%,1,46%,3%,-11%,4%
COc1cc(CNc2ccc(O)cc2)cc(Br)c1OCc1ccccc1,45µM*,-7,?,-3%,40µM*,25µM*
CC(=O)OCC(=O)C1(O)CCC2C3CCC4C(OC(C)=O)C(=O)CCC4(C)C3C(=O)CC21C (stereo not drawn),-8%,7,23%,-3%,.,.
O=C(NCc1ccccn1)C(=O)Nc1cc2c3c(c1)CC(=O)N3CCC2,-16%,-1,37%,-1%,-5%,-3%
Cc1[nH]c2ccccc2c1Cc1nnc(SCC(N)=O)o1,-14%,3,43%,-1%,-2%,-8%[59 µM]
Cc1cccc(NC(=O)c2cccc3c2-c2ccccc2C3=O)n1,-12%,-1,9%,1%,-25%,?
COCCN(C(=O)COC(=O)CNC(=O)c1ccc(C)cc1)c1c(N)n(Cc2ccccc2)c(=O)[nH]c1=O,3%,-2,59%,5%,.,.
O=C(c1ccco1)N1CCN(C(c2ccc(F)cc2)c2nnnn2Cc2cccs2)CC1 (stereo not drawn),-35%,-7,17%,0%,?,?
Cc1ccc2nc(N3C(=O)C(O)=C(C(=O)c4cc5ccccc5o4)C3c3cccs3)sc2c1 (stereo not drawn),?,-27,-12%,?,-6%,20%[59 µM]
